Measured values: PubChem BioAssay AID1159580 (chemical genetic matrix, 2015)
The whole screen tested about 5,500 compounds, of which about 2,000 (36%) were called active. Inconclusive results (about 18%) are left out. Cut-off read from the data, not from the text of the source: active = normalized growth mostly below about 0.91 (no sharp cut-off); inconclusive = no clear call, values can overlap the other calls; inactive = mostly above about 0.92. Some of the results follow.

Assay: chemical genetic growth profiling, strain panel (AID 1159580);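 note: tested at 20 µM; growth read once vehicle control cultures reached saturation at 30 °C; 1 = growth at the plate median or of vehicle wells; lower values mean less growth of the strain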
Conditions: growth OD

Measured: normalized growth

Cn1nnnc1SCC1=C(C(=O)O)N2C(=O)C(NC(=O)C(OC=O)c3ccccc3)C2SC1 (stereo unspecified)
inactive: S. cerevisiae deletion strains, locus YJR075W, strain HOC1, active compounds read low 1.01 | S. cerevisiae deletion strains, locus YKL009W, strain mrt4, active compounds read low 1.02 | S. cerevisiae deletion strains, locus YKL068W, active compounds read low 1.01 | S. cerevisiae deletion strains, locus YKL085W, strain MDH1 (second series), active compounds read low 1 | S. cerevisiae deletion strains, locus YKL085W, strain MDH1, active compounds read low 1 | S. cerevisiae deletion strains, locus YKL160W, strain elf1, active compounds read low 1.01 | S. cerevisiae deletion strains, locus YKL190W, strain CNB1, active compounds read low 1 | S. cerevisiae deletion strains, locus YKR001C, strain vps1, active compounds read low 1.02 | S. cerevisiae deletion strains, locus YKR026C, strain gcn3, active compounds read low 0.989 | S. cerevisiae deletion strains, locus YKR091W, strain srl3, active compounds read low 0.995 | S. cerevisiae deletion strains, locus YLL001W, strain dnm1, active compounds read low 1 | S. cerevisiae deletion strains, locus YLL026W, active compounds read low 0.997 | S. cerevisiae deletion strains, locus YLL041C, strain sdh2, active compounds read low 1 | S. cerevisiae deletion strains, locus YLR027C, strain aat2, active compounds read low 0.992 | S. cerevisiae deletion strains, locus YLR039C, strain RIC1, active compounds read low 1 | S. cerevisiae deletion strains, locus YLR058C, strain SHM2, active compounds read low 1 | S. cerevisiae deletion strains, locus YLR102C, strain apc9, active compounds read low 1.02 | S. cerevisiae deletion strains, locus YLR113W, strain HOG1, active compounds read low 0.941 | S. cerevisiae deletion strains, locus YLR221C, strain rsa3, active compounds read low 0.987 | S. cerevisiae deletion strains, locus YLR258W, strain gsy2, active compounds read low 0.998 | S. cerevisiae deletion strains, locus YLR262C, strain YPT6 (second series), active compounds read low 1.02 | S. cerevisiae deletion strains, locus YLR262C, strain YPT6, active compounds read low 1.04 | S. cerevisiae deletion strains, locus YLR268W, strain sec22, active compounds read low 1.01 | S. cerevisiae deletion strains, locus YLR320W, strain mms22, active compounds read low 0.993 | S. cerevisiae deletion strains, locus YLR330W, strain CHS5, active compounds read low 1 | S. cerevisiae deletion strains, locus YLR342W, strain FKS1 (second series), active compounds read low 0.999 | S. cerevisiae deletion strains, locus YLR342W, strain FKS1, active compounds read low 0.992 | S. cerevisiae deletion strains, locus YLR357W, strain rsc2, active compounds read low 0.94 | S. cerevisiae deletion strains, locus YLR370C, strain arc18, active compounds read low 0.989 | S. cerevisiae deletion strains, locus YLR371W, strain rom2, active compounds read low 1.02 | S. cerevisiae deletion strains, locus YLR384C, strain iki3, active compounds read low 0.991 | S. cerevisiae deletion strains, locus YLR418C, strain cdc73, active compounds read low 1.04 | S. cerevisiae deletion strains, locus YML016C, strain PPZ1, active compounds read low 1.01 | S. cerevisiae deletion strains, locus YML032C, strain rad52, active compounds read low 1.04 | S. cerevisiae deletion strains, locus YML120C, strain ndi1, active compounds read low 1.02 | S. cerevisiae deletion strains, locus YML124C, strain tub3, active compounds read low 1.02 | S. cerevisiae deletion strains, locus YMR058W, strain fet3, active compounds read low 0.998 | S. cerevisiae deletion strains, locus YMR078C, strain ctf18, active compounds read low 1.02 | S. cerevisiae deletion strains, locus YMR125W, strain sto1, active compounds read low 0.989 | S. cerevisiae deletion strains, locus YMR129W, active compounds read low 1 | S. cerevisiae deletion strains, locus YMR205C, strain PFK2, active compounds read low 1.02 | S. cerevisiae deletion strains, locus YMR223W, strain ubp8, active compounds read low 1.02 | S. cerevisiae deletion strains, locus YMR231W, strain pep5, active compounds read low 0.998 | S. cerevisiae deletion strains, locus YMR263W, strain SAP30, active compounds read low 0.999 | S. cerevisiae deletion strains, locus YMR307W, strain GAS1, active compounds read low 1.07 | S. cerevisiae deletion strains, locus YNL067W, strain RPL9B, active compounds read low 1 | S. cerevisiae deletion strains, locus YNL071W, strain lat1, active compounds read low 1 | S. cerevisiae deletion strains, locus YNL128W, strain TEP1, active compounds read low 1.02 | S. cerevisiae deletion strains, locus YNL153C, strain GIM3, active compounds read low 0.997 | S. cerevisiae deletion strains, locus YNL183C, strain NPR1, active compounds read low 0.934 | S. cerevisiae deletion strains, locus YNL209W, strain ssb2, active compounds read low 1 | S. cerevisiae deletion strains, locus YNL233W, strain BNI4, active compounds read low 0.993 | S. cerevisiae deletion strains, locus YNL248C, strain rpa49, active compounds read low 0.986 | S. cerevisiae deletion strains, locus YNL250W, strain rad50, active compounds read low 1.02 | S. cerevisiae deletion strains, locus YNL271C, strain bni1, active compounds read low 1.04 | S. cerevisiae deletion strains, locus YNL298W, strain CLA4, active compounds read low 1.05 | S. cerevisiae deletion strains, locus YNL307C, strain MCK1, active compounds read low 1.03 | S. cerevisiae deletion strains, locus YNL322C, strain KRE1 (second series), active compounds read low 1 | S. cerevisiae deletion strains, locus YNR049C, strain mso1, active compounds read low 0.988 | S. cerevisiae deletion strains, locus YNR052C, strain pop2, active compounds read low 1.03 | S. cerevisiae deletion strains, locus YOL006C, strain TOP1, active compounds read low 1.02 | S. cerevisiae deletion strains, locus YOL012C, strain htz1 0.769 | S. cerevisiae deletion strains, locus YOL147C, strain pex11, active compounds read low 1.02 | S. cerevisiae deletion strains, locus YOR001W, strain rrp6, active compounds read low 0.973 | S. cerevisiae deletion strains, locus YOR061W, strain CKA2, active compounds read low 1.01 | S. cerevisiae deletion strains, locus YOR069W, strain VPS5, active compounds read low 0.993 | S. cerevisiae deletion strains, locus YOR070C, strain gyp1, active compounds read low 0.985 | S. cerevisiae deletion strains, locus YOR080W, strain dia2, active compounds read low 1 | S. cerevisiae deletion strains, locus YOR083W, strain WHI5, active compounds read low 1.01 | S. cerevisiae deletion strains, locus YOR106W, strain vam3, active compounds read low 1.02 | S. cerevisiae deletion strains, locus YOR136W, strain idh2, active compounds read low 1.03 | S. cerevisiae deletion strains, locus YOR144C, strain elg1, active compounds read low 1.01 | S. cerevisiae deletion strains, locus YOR184W, strain ser1, active compounds read low 1.02 | S. cerevisiae deletion strains, locus YOR231W, strain MKK1, active compounds read low 0.983 | S. cerevisiae deletion strains, locus YOR265W, strain rbl2, active compounds read low 1.01 | S. cerevisiae deletion strains, locus YOR270C, strain vph1, active compounds read low 1.01 | S. cerevisiae deletion strains, locus YOR290C, strain snf2, active compounds read low 1.01 | S. cerevisiae deletion strains, locus YOR316C, strain cot1, active compounds read low 1.02 | S. cerevisiae deletion strains, locus YPL051W, strain arl3, active compounds read low 0.983 | S. cerevisiae deletion strains, locus YPL055C, strain LGE1, active compounds read low 1.02 | S. cerevisiae deletion strains, locus YPL078C, strain atp4, active compounds read low 1.01 | S. cerevisiae deletion strains, locus YPL106C, strain sse1, active compounds read low 1.01 | S. cerevisiae deletion strains, locus YPL240C, strain hsp82, active compounds read low 0.995 | S. cerevisiae deletion strains, locus YPL241C, strain CIN2, active compounds read low 1 | S. cerevisiae deletion strains, locus YPL256C, strain CLN2, active compounds read low 0.999 | S. cerevisiae deletion strains, locus YPR119W, strain clb2, active compounds read low 1.02 | S. cerevisiae deletion strains, locus YPR141C, strain kar3, active compounds read low 1.01 | S. cerevisiae deletion strains, locus YPR163C, strain tif3, active compounds read low 1.04 | S. cerevisiae deletion strains, locus YPR167C, strain met16, active compounds read low 1.02 | S. cerevisiae deletion strains, strain wtn01, active compounds read low 1.01 | S. cerevisiae strains, strain wild type, active compounds read low 1
